Reference: PubChem BioAssay AID2284196 (EPA ToxCast)
The source made the active and inactive calls. How the source made its calls: active means hit-call score of the fitted dose curve at least 0.9, where 1 is the maximum; inactive means score below 0.9.

molecular target: human Peripheral-type Benzodiazepine Receptor (PBR/TSPO) Antagonism, TSPO (gene 706) (UniProt P30536); test: ERF_FR_MP_hTSPO: Eurofins (ERF) Radioligand Binding LeadHunter Assay for human Peripheral-type Benzodiazepine Receptor (PBR/TSPO) Antagonism
Method: ERF_FR_MP_hTSPO is a biochemical, single-readout assay that uses extracted gene-proteins in a cell-free assay. Measurements were taken 0.25 hour after chemical dosing in a 96-well plate. See PBR Human Binding (Antagonist Radioligand) Assay, Cerep.ERF_FR_MP_hTSPO is an assay component calculated from the ERF_FR_MP_hTSPO assay. It is designed to measure radioligand binding using a type of binding reporter as detected by scintillation counting with radiometry technology.Data from the assay component ERF_FR_MP_hTSPO was analyzed at the assay endpoint, ERF_FR_MP_hTSPO, in the positive analysis fitting direction relative to DMSO as the negative control and baseline of activity. Using a type of binding reporter, loss-of-signal activity can be used to understand changes in binding as they relate to gene TSPO. To generalize the intended target to other relatable targets, this assay endpoint is annotated to the membrane protein intended target family, where the subfamily is mitochondrial associated translocator protein.
Human glioblastoma U118MG cells are used to prepare peripheral benzodiazepine receptor in modified Tris-HCl buffer pH 7.4. A 100 ug aliquot is incubated with 0.2 nM [3H] PK-11195 for 15 minutes at room temprature. Non-specific binding is estimated in the presence of 10 uM PK-11195. Membranes are filtered and washed, the filters are then counted to determine [3H] […]

human Peripheral-type Benzodiazepine Receptor (PBR/TSPO) Antagonism, TSPO (gene 706), sequence (P30536 whole entry, looked up): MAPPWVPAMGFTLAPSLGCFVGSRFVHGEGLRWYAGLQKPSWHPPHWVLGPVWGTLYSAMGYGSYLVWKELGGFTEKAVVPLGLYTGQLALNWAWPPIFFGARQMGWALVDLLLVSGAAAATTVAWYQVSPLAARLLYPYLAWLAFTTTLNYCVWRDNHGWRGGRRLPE

Row | SMILES | AC50 | outcome
1 | O=C(/C=C/c1ccc(O)cc1)CC(=O)/C=C/c1ccc(O)cc1 | 891 nM (active) | –
2 | COc1cc(CCC(=O)CC(=O)CCc2ccc(O)c(OC)c2)ccc1O | – | inactive
